Experimental data from the supplement of paper PMC8877412.
Structures can show the parent of a compound that is named as a salt. ± gives the uncertainty stated by the source.

test system: NCC-PMP1-C1; test: cell viability relative to DMSO control; higher = less growth inhibition; conditions: 10 µM; 72 h
Procedure: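 NCC-PMP1-C1 pseudomyxoma peritonei cells were seeded in 384-well plates coated with Matrigel and MEF (1e4 cells). Viability was read after 72 h by CCK-8 and expressed as % of the DMSO control, mean ± SD of duplicates.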

SMILES	cell viability
COc1cc([C@@H]2c3cc4c(cc3[C@@H](O[C@@H]3O[C@@H]5CO[C@@H](C)O[C@H]5[C@H](O)[C@H]3O)[C@H]3COC(=O)[C@H]23)OCO4)cc(OC)c1O [Etoposide]	61.1 ± 1.9%
C=CC(=O)Nc1cc2c(Nc3ccc(F)c(Cl)c3)ncnc2cc1OCCCN1CCOCC1 [Canertinib(CI-1033)]	92.8 ± 7.2%
S=c1[nH]cnc2nc[nH]c12 [Mercaptopurine (6-MP)]	-6.45%
Nc1ccn([C@@H]2O[C@H](CO)[C@@H](O)[C@@H]2O)c(=O)n1 [Cytosine β-D-arabinofuranoside hydrochloride]	74.2 ± 10%
CO[C@H]1C[C@@H]2CC[C@@H](C)[C@@](O)(O2)C(=O)C(=O)N2CCCC[C@H]2C(=O)O[C@H]([C@H](C)C[C@@H]2CC[C@@H](OCCO)[C@H](OC)C2)CC(=O)[C@H](C)/C=C(\C)[C@@H](O)[C@@H](OC)C(=O)[C@H](C)C[C@H](C)/C=C/C=C/C=C/1C [Everolimus (RAD001)]	83.3 ± 7.4%
Oc1ncnc2[nH]ncc12 [Allopurinol]	123 ± 13%
CNC(=O)c1cc(Oc2ccc(NC(=O)Nc3ccc(Cl)c(C(F)(F)F)c3)cc2)ccn1 [Sorafenib Tosylate]	148 ± 14%
CCCS(=O)(=O)Nc1ccc(F)c(C(=O)c2c[nH]c3ncc(-c4ccc(Cl)cc4)cc23)c1F [Vemurafenib (PLX4032, RG7204)]	-12.5 ± 0.2%
Cc1ccc(-n2[nH]c(C)c(N=Nc3cccc(-c4cccc(C(=O)O)c4)c3O)c2=O)cc1C [Eltrombopag Olamine]	113 ± 3.3%
COc1cc2nccc(Oc3ccc(NC(=O)C4(C(=O)Nc5ccc(F)cc5)CC4)cc3)c2cc1OC [Cabozantinib malate (XL184)]	52.5 ± 6.2%
CCN1CCN(Cc2ccc(Nc3ncc(F)c(-c4cc(F)c5nc(C)n(C(C)C)c5c4)n3)nc2)CC1 [Abemaciclib mesylate]	77.7 ± 1.2%
O=C(/C=C/c1cccc(S(=O)(=O)Nc2ccccc2)c1)NO [Belinostat (PXD101)]	7.52 ± 0.13%
Nc1nc2[nH]cc(CCc3ccc(C(=O)N[C@@H](CCC(=O)O)C(=O)O)cc3)c2c(=O)[nH]1 [Pemetrexed Disodium Hydrate]	101 ± 18%
O=C(O)C1(C(=O)O)CCC1.[NH2-].[NH2-].[Pt+2] [Carboplatin]	61.9 ± 9.4%
CN(N=O)C(=O)NC1C(O)OC(CO)C(O)C1O (stereo not given) [Streptozotocin (STZ)]	111 ± 3.5%
CC(C)C[C@H](NC(=O)[C@H](Cc1ccccc1)NC(=O)c1cnccn1)B(O)O [Bortezomib (PS-341)]	-0.129 ± 0.47%
C[C@@H](CN1CC(=O)NC(=O)C1)N1CC(=O)NC(=O)C1 [Dexrazoxane]	94.8 ± 15%
CCc1c2c(nc3ccc(OC(=O)N4CCC(N5CCCCC5)CC4)cc13)-c1cc3c(c(=O)n1C2)COC(=O)[C@]3(O)CC [Irinotecan HCl Trihydrate]	101 ± 4.5%
COc1cccc2c1C(=O)c1c(O)c3c(c(O)c1C2=O)C[C@@](O)(C(=O)CO)C[C@@H]3O[C@H]1C[C@H](N)[C@@H](O)[C@H](C)O1 [Epirubicin HCl]	3.6 ± 0.6%
CCN1CCN(c2ccc(Nc3cc(N(C)C(=O)Nc4c(Cl)c(OC)cc(OC)c4Cl)ncn3)cc2)CC1	56.5 ± 0.47%
CNC(=O)c1cc(Oc2ccc(NC(=O)Nc3ccc(Cl)c(C(F)(F)F)c3)c(F)c2)ccn1 [Regorafenib (BAY 73-4506)]	147 ± 11%
O=c1[nH]c(=O)n([C@H]2C[C@H](O)[C@@H](CO)O2)cc1F [Floxuridine]	108 ± 12%
CC[C@@]1(O)C(=O)OCc2c1cc1n(c2=O)Cc2cc3c(CN(C)C)c(O)ccc3nc2-1 [Topotecan HCl]	55.8 ± 2.9%
CNC(=O)c1ccccc1Sc1ccc2c(/C=C/c3ccccn3)n[nH]c2c1 [Axitinib]	61.27 ± 0.13%
Cc1nc(Nc2ncc(C(=O)Nc3c(C)cccc3Cl)s2)cc(N2CCN(CCO)CC2)n1 [Dasatinib]	26.3 ± 4.4%
